Hit rate of the full screen: of about 320,000 compounds, about 1,300 (0.41%) were called active. Inconclusive results (about 3%) are left out. The rule behind the calls is not given here. A selection follows. Entries with a potency or affinity are not part of this list.

From PubChem BioAssay AID488890 (Southern Research Specialized Biocontainment Screening …, 2010) come the findings set out here.

The test can be described thus: growth inhibition of non-replicating M. tuberculosis (AID 488890).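 Note: plate controls were DMSO cells for no effect and high antibiotic wells for full effect.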 As to conditions: Mycobacterium tuberculosis non-replicating, at 25 µM, stronger effect = higher value.
Usually inhibition stands for the relative decrease from the control value, in per cent. For `COc1ccc(S(=O)(=O)N2CCN(C)CC2)cc1C`, the inhibition amounted to 0.44%.
For the compound `N#Cc1ccsc1NC(=O)C1CC(=O)N(Cc2ccccc2)C1` (configuration not stated), the inhibition is 50.7%.
The value for `Cc1nn(CC(=O)N2CCc3ccccc3C2)c(C)c1Cl` was 10.6%; that for `CCOC(=O)c1c(NC(=O)CCN2CCOCC2)sc(C)c1-c1ccccc1` was 55.4%.
In the case of `CCOC(=O)c1c(NC(=O)CN2CCOCC2)sc(C(=O)NC)c1C`, the inhibition is -15.7%.
The value for `O=C(Nc1ncc2c(n1)-c1ccccc1OC2)c1ccccc1Cl` was 13.6%; that for `O=C(Nc1ncc2c(n1)-c1ccccc1OC2)c1ccc(Cl)cc1` was 75.5%.
The value for `COc1ccc(C(CNC(=O)c2cccc(S(=O)(=O)NCc3ccccc3)c2)N(C)C)cc1` (configuration not stated) was -0.497%; that for `O=C(NCc1ccc2c(c1)OCO2)c1ccc(Br)s1` was 70.4%.
In the case of `O=C(NCc1ccc2c(c1)OCO2)c1c(Cl)cccc1Cl`, the inhibition was 3.82%.
As for `CC(C)(C)OC(=O)[C@H](Cc1ccccc1)NC(=O)c1nc[nH]c1C(=O)N1CCNCC1`, the inhibition came out at 9.16%.
The value for `Cc1ccc(NC(=O)C2(c3ccc([N+](=O)[O-])cc3)CCCC2)cc1` was 56.9%; that for `CCOC(=O)C1CCN(c2c(-c3ccccc3)c3cc(Cl)ccc3[nH]c2=O)CC1` was -6.2%; that for `CN(Cc1ccccc1)C(=O)c1[nH]cnc1C(=O)N[C@@H](Cc1ccccc1)C(=O)OC(C)(C)C` was 57.5%.
Turning to `CSc1ccccc1NC(=O)c1cc(CC(C)C)on1`, the inhibition stood at 77.5%.
As to `CC(C)Cc1cc(C(=O)Nc2cc(Cl)ccc2Cl)no1`, the inhibition is 75.3%.
The value for `COc1ccc(NC(=O)c2cc(CC(C)C)on2)cc1OC` was 27.3%; that for `CC(C)Cc1cc(C(=O)Nc2ccc3c(c2)OCO3)no1` was 79%; that for `COc1ccc(NC(=O)c2ccc(NC(=O)c3cccs3)cc2)cc1` was 17.2%.
The value for `Cc1ccc(S(=O)(=O)N(C)/N=C2/C(=O)N(CC(=O)O)c3ccccc32)cc1` was -9.17%.
The value for `CC/C(=N\NC(=O)Nc1ccccc1)c1c(O)n(Cc2ccccc2)c(=O)[nH]c1=O` was 0.07%; that for `O=C(/C=C/c1ccc(Br)cc1)Nc1ccc(S(=O)(=O)Nc2ncccn2)cc1` was 21.5%.
With `CCOc1ccccc1NC(=O)CCS(=O)(=O)c1cccs1`, the inhibition is 1.98%.
Regarding `CCC(CC)=NNC(=O)c1ccccc1OCc1ccc(F)cc1`, the inhibition came to 1.96%.
Consider `C/C(=N/NC(=O)c1ccccn1)c1c[nH]c2ccccc12`, for which the inhibition worked out at 53%.
The value for `C/C(=N\NC(=O)c1cccc(Br)c1)c1cccnc1` was -8.7%; that for `O=C(NCc1ccccn1)c1ccccc1OCc1ccc(F)cc1` was -9.24%; that for `C/C(=N\NC(=O)c1ccccn1)c1ccc(Cl)cc1` was 65.9%.
The value for `C/C(=N/NC(=O)c1ccccn1)c1ccc(O)cc1` was 65.9%; that for `C/C(=N\NC(=O)c1cccc(Br)c1)c1ccc(Br)cc1` was 5.12%; that for `C/C(=N/NC(=O)c1ccncc1)c1c[nH]c2ccccc12` was 52.8%.
The value for `CC(=O)NC(c1ccc(C(C)C)cc1)c1c(O)ccc2ccccc12` (configuration not stated) was -3.1%; that for `Cc1cc(C)c(S(=O)(=O)N2CCCC(C(=O)N3CCCC3)C2)c(C)c1` (configuration not stated) was -5.37%; that for `CCn1c(=O)n(CC)c2cc(NS(=O)(=O)c3ccccc3)ccc21` was 5.29%.
In the case of `COC(=O)c1c(-c2cccnc2)csc1NC(=O)c1cc(C)on1`, the inhibition was found to be 39.4%.
In the case of `CC(C)c1ccc(NC2CCCN(C(=O)CCc3cnn(C)c3)C2)cc1` (configuration not stated), the inhibition is -5.85%.
The value for `CC(=O)c1sc(NC(=O)CN2C(=O)CCC2=O)nc1C` was -3.51%; that for `O=c1cc([O-])[n+]2c3n1CCCN3CCC2` was -14.7%.
As to `COc1ccc(C(=O)N/N=C(\C)CC(=O)Nc2ccccn2)cc1OC`, the inhibition is -1.08%.
Turning to `COc1cc(C(=O)N/N=C(\C)c2ccccn2)cc(OC)c1OC`, the inhibition came out at 36.9%.
The value for `CCn1c(SCC(=O)Nc2cc(Cl)ccc2OC)nnc1C1CC1` was 1.4%; that for `COc1ccc(NC(=O)COc2nc(N(C)C)nc(N(C)C)n2)cc1` was -4.63%; that for `COc1ccc(CCC(=O)NC2CCCN(Cc3ccc(Cl)cc3)C2)cc1OC` (configuration not stated) was 7.24%.
The value for `OCC[C@@H]1C[C@@H](O)[C@H](O)[C@@]2(OCCc3ccccc32)O1` was -1.04%; that for `COc1cc(OC)cc(C(=O)NNC(=O)C2CCCC2)c1` was -10.6%; that for `CC(=O)N1CCc2c(sc(NC(=O)C3CC3)c2-c2nc3ccccc3s2)C1` was 12.5%.
For the compound `CC(C)N1CCc2c(sc(NC(=O)c3nc4ccccc4s3)c2C(N)=O)C1`, the inhibition came to 77.9%.
The value for `Cc1cccc(N(CC(=O)NC(C)(C)C)C(=O)CS(=O)CC(=O)Nc2ccc(F)cc2)c1` (configuration not stated) was -8.34%; that for `COc1ccc(-c2nnc(SCc3ccc(C(=O)O)cc3)n2N)cc1` was -5.97%; that for `COCCSc1nnc(NC(=O)CS(=O)(=O)c2ccccc2)s1` was 2.87%.
With `O=C(CCS(=O)(=O)Cc1ccccc1)Nc1nncs1`, the inhibition was 60.5%.
The value for `O=C(CS(=O)(=O)c1ccccc1)Nc1ncc([N+](=O)[O-])s1` was -8.38%; that for `Cc1nnc(NC(=O)CCS(=O)(=O)Cc2ccccc2)s1` was 57.7%.
For the compound `O=C(Cc1csc(Nc2nc(=S)[nH]c3ccccc23)n1)N1CCN(c2cccc(C(F)(F)F)c2)CC1`, the inhibition is -8.89%.
Regarding `CC(=O)N(Cc1ccccc1)Cc1nc2sc(C)c(C)c2c(=O)[nH]1`, the inhibition was 5.06%.
For the compound `O=C(CN1C(=O)CSc2ccc(S(=O)(=O)N3CCOCC3)cc21)NCCCN1CCCCC1`, the inhibition is -5.81%.
The value for `Cc1ccc(S(=O)(=O)CC(=O)Nc2ccc(Cl)cn2)cc1` was 53.5%.
For the compound `COc1ccc([N+](=O)[O-])cc1/C=N/NC(=O)CNC(=O)c1cccc(F)c1`, the inhibition is 23.1%.
As to `CC(C)CCOCc1nc2sc3c(c2c(=O)[nH]1)CCC(C)C3` (configuration not stated), the inhibition is 27.8%.
`CSc1nc2sc3c(c2c(=O)[nH]1)CCC(C)C3` (configuration not stated): the inhibition was -4.35%.
As to `O=C(CCc1c[nH]c2ccccc12)NCCc1ccc(Cl)cc1`, the inhibition was -0.44%.
The value for `CC(=O)N[C@@H](Cc1c[nH]c2ccccc12)C(=O)OCc1ccc(C#N)cc1` was 5.82%; that for `O=C(CCc1c[nH]c2ccccc12)NCc1ccc2c(c1)OCO2` was 6.21%.
The value for `NC(=O)CCc1c[nH]c2ccccc12` was -20.3%; that for `O=C(CCCc1c[nH]c2ccccc12)NCc1ccc2c(c1)OCO2` was 7.12%; that for `O=C(Cc1c[nH]c2ccccc12)NCc1ccc(Cl)cc1` was 12.5%.
With `CCOC(=O)CNC(=O)CSc1ncnc2c1nnn2-c1ccc(F)cc1`, the inhibition was found to be 71.2%.
For the compound `COc1ccc(-c2sccc2C(C)C(=O)O)cc1` (configuration not stated), the inhibition is 1.98%.
For `CCOc1ccc(S(=O)(=O)NCCC(=O)N2CCN(c3ccccc3O)CC2)cc1`, the inhibition was 0.02%.
The value for `Cc1cc(C)nc(NS(=O)(=O)c2ccc(NC(=O)c3ccc(S(=O)(=O)N4CCOCC4)cc3)cc2)n1` was 14.6%.
Consider `CCOCC(=O)Nc1nnc(COC)s1`, for which the inhibition was determined as 9.42%.
The value for `CC(=O)c1ccc(N2CCN(S(=O)(=O)c3cc4[nH]c(=O)c(=O)[nH]c4cc3C)CC2)cc1` was -6.88%.
The value for `CC1CCN(c2ccc(/C=N/n3nnnc3N)cc2[N+](=O)[O-])CC1` was 6.33%; that for `NC(=O)N/N=C/c1ccc(-c2ccc([N+](=O)[O-])cc2)o1` was 45.3%; that for `CCOc1cc(/C=N/Nc2nnc(C)n2N)ccc1O` was 2.89%.
The value for `NC(=S)N/N=C/c1ccc(-c2ccc([N+](=O)[O-])cc2)o1` was 63.3%; that for `COc1ccc(/C=N/Nc2nnc(C)n2N)cc1OC` was -3.85%; that for `Cc1nnc(N/N=C/c2c(Cl)cccc2Cl)n1N` was 18.3%.
`CC(C)(C)c1nnc(N/N=C/c2ccc(Br)cc2)n(N)c1=O`: the inhibition came to 12%.
The value for `Cc1nnc(N/N=C/c2cc([N+](=O)[O-])c(N3CCC(C)CC3)cc2N2CCC(C)CC2)n1N` was 37.3%.
On to `COc1ccc(N(CC(=O)NCCc2ccccc2)C(=O)CCC(=O)Nc2ccccn2)cc1`, for which the inhibition is -3.83%.
The value for `CC(C)N(CCNC(=O)c1ccc(CS(=O)(=O)c2c(Cl)cccc2Cl)o1)Cc1ccccc1` was 15.8%; that for `Cc1ccc(S(=O)(=O)N2CCOCC2)cc1C(=O)OCC(=O)N(Cc1ccccc1)C(C)C` was 0.48%.
Turning to `O=C(CNC(=O)c1cccs1)NCC(=O)OCc1ccc(Cl)cc1`, the inhibition stood at 15.7%.
Consider `CCN(CC)S(=O)(=O)c1ccc(N2CCOCC2)c(NS(=O)(=O)c2ccc(OC)cc2)c1`, for which the inhibition is -8.38%.
Turning to `CCc1nc(NC(C)C)c2oc3ccccc3c2n1`, the inhibition came out at 8.44%.
For the compound `Cc1nnc(N/N=C\c2ccc(-c3ccccc3[N+](=O)[O-])o2)n1N`, the inhibition was 63.6%.
The value for `Cc1nnc(N/N=C\c2ccc(-c3cccc(C(=O)O)c3)o2)n1N` was 12.4%; that for `CCOc1cc2c(cc1OCC)C(c1ccc(F)cc1)NCC2` (configuration not stated) was 19.2%.
The value for `CC(CNC(=O)c1ccc(OC2CCN(Cc3ccccn3)CC2)cc1)Oc1cccnc1` (configuration not stated) was 0.447%; that for `COc1ccc(CNC(=O)CCCc2ccccc2)cc1` was 1.45%; that for `COc1ccc(CCNC(=O)CCCc2ccccc2)cc1OC` was 26.3%.
The value for `CN(CC(=O)Nc1ccc(F)c(F)c1)S(=O)(=O)c1cccc2cccnc12` was 0.37%.
Regarding `O=C(COC(=O)c1ccccn1)Nc1ccccc1Cl`, the inhibition came out at 3.22%.
The value for `O=C(OCc1c(Cl)cccc1Cl)c1cnccn1` was 17.6%; that for `O=C(OCc1c(Cl)cccc1Cl)c1cccnc1Cl` was 33.3%.
Regarding `N#Cc1ccc(COC(=O)c2ccccn2)cc1`, the inhibition is 55.2%.
Regarding `COC(=O)c1ccc(COC(=O)c2cnccn2)cc1`, the inhibition came to 55.1%.
The value for `O=C(OCc1ccc(Cl)c(Cl)c1)c1cnccn1` was 4.21%.
The value for `COC(=O)c1ccc(OC(=O)c2ccccn2)cc1` was 42%.
The value for `O=C(COC(=O)c1ccccn1)Nc1c(Cl)cccc1Cl` was 8.09%; that for `O=C(c1cccs1)N1CCN(C2CCCCC2)CC1` was 14.6%.
In the case of `O=C(CSc1nnc(CNC(=O)c2ccccc2F)o1)NCC1CCCO1` (configuration not stated), the inhibition is 4.55%.
Regarding `Cc1cc(C)c(C)c(C(=O)COC(=O)CNC(=O)CNC(=O)c2ccco2)c1C`, the inhibition is 6.12%.
The value for `CN(C)/C=N/c1cc(=O)[nH]c(=O)n1CC1CC1` was -0.07%; that for `O=C(Oc1c(Cl)cc(Cl)c2cccnc12)N1CCCCC1` was 22.4%.
In the case of `O=C(COc1ccc2ccccc2c1Br)N1CCCCC1`, the inhibition came to 76.2%.
The value for `CN1CCN(C(=O)COc2ccc3ccccc3c2Br)CC1` was 37.4%; that for `O=C(Oc1c(Br)cc(Br)c2cccnc12)N1CCCCC1` was 43.3%; that for `O=C(COc1ccccc1F)Nc1c2c(nn1-c1ccccc1)CS(=O)(=O)C2` was 16.8%.
For the compound `Cc1ccc(OCC(O)Cn2c(N3CCOCC3)nc3c2c(=O)[nH]c(=O)n3C)cc1` (configuration not stated), the inhibition amounted to 14.4%.
Regarding `COc1cccc(/C=N/N2CCN(c3ccccc3OC)CC2)c1`, the inhibition stood at 2.17%.
